Pf Dd2 inh: P. falciparum Dd2 growth inhibitors, primary screen, SYBR Green fluorescence, single dose replicates | 72 h; active compounds read low | activity change, % at 10 µM | 2.3% of 94,000 active; in the data active = activity change below about -80%; inconclusive = no clear call, values can overlap the other calls
C diff HTS: C. difficile growth inhibitors, primary screen, HTS; growth activity, negative = inhibition, % at 16 µg/mL (by protocol); Clostridium difficile clinical isolate growth, OD600, 24 h; active compounds read low; 0.25% of 86,000 active;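 active = mean growth activity at or below -80% and every replicate also at or below -80%; inconclusive = mean at or below -80% but some replicate above -80%; inactive = mean growth activity above -80%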;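 note: 0% = DMSO wells and -100% = levofloxacin 16 µg/mL wells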
T cruzi growth-1: T. cruzi intracellular proliferation inhibitors, primary screen, cell-based, beta-gal Tulahuen parasites, NIH3T3 host, luminescence; 5.9% of 77,000 active; inhibition, % at 8.34 µM; T. cruzi beta-gal in NIH3T3, GalScreen luminescence, 90 h; AID 624255, 2012;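 active = mean inhibition above about 93%, with at least 55% of replicates each passing it, limit read from the data, passing the limit was not always enough; inconclusive = only one of those two conditions holds; inactive = neither condition holds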
T cruzi growth-2: T. cruzi intracellular proliferation inhibitors, confirmation, cell-based, NIH3T3 host, beta-gal parasite, luminescence, cherry-pick; shares compounds with T cruzi growth-1; T. cruzi beta-gal in NIH3T3, GalScreen luminescence, 90 h; inhibition, % at 8.35 µM; 72% of 5,600 active;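 active = mean replicate inhibition above about 95% and at least 55% of replicates individually reaching it, limit read from the data; inconclusive = only one of the two criteria is met; inactive = neither criterion is met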
T cruzi growth-3: inhibitors of intracellular T. cruzi replication, confirmation, NIH3T3 host cells, beta-gal parasites, cherry-pick, set 2; shares compounds with T cruzi growth-1; T. cruzi beta-gal in NIH3T3, GalScreen luminescence, 90 h; inhibition, % at 2.09 µM; 21% of 5,600 active;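 active = mean inhibition above about 95%, with at least 55% of replicates also reaching it, limit read from the data; inconclusive = meets just one of the two conditions; inactive = meets neither condition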;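 note: plate controls were neutral control median for no effect and positive control median for full effect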
NIH3T3 tox: cytotoxicity in mouse NIH/3T3 fibroblasts, confirmation, cytotoxicity control for T. cruzi proliferation inhibitor project, cell-based, cherry-pick, single point | cytotoxicity (signal decrease), % at 8.35 µM | AID 651742, 2012 | shares compounds with T cruzi growth-1 | 14% of 5,600 active | NIH/3T3 viability, CellTiter-Glo ATP luminescence, 90 h;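 active = mean signal decrease across replicates above about 35% based on untreated-well scatter, with enough replicates individually passing, limit read from the data; inconclusive = no rule stated though some were filed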;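 note: 0% = median of neutral control wells and 100% = median of positive control wells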
NIH3T3 tox 2: NIH/3T3 fibroblast cytotoxicity, confirmation, cytotoxicity control, cell-based, cherry-pick, single point, set 2; shares compounds with T cruzi growth-1; NIH/3T3 viability, CellTiter-Glo ATP luminescence, 90 h; inhibition, % at 24.9 µM; 56% of 5,600 active;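 active = mean loss of cell viability signal at or above a set limit, and enough replicates individually reaching it; inconclusive = meets only the mean limit or only the replicate share; inactive = meets neither condition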;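 note: 0% = median of neutral control wells and 100% = median of positive control wells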
An asterisk follows results filed as active; ? = inconclusive; . = no result shown. Compounds with a hit are over-represented: about 6.7% of the library has one in this group of screens.

SMILES	Pf Dd2 inh	C diff HTS	T cruzi growth-1	T cruzi growth-2	T cruzi growth-3	NIH3T3 tox	NIH3T3 tox 2
Cc1noc(C)c1S(=O)(=O)N(C)C[C@H]1OCc2ccccc2-c2c(n(C)c3ccccc23)C(=O)N([C@H](C)CO)C[C@@H]1C	-35	3	1	.	.	.	.
COc1ccc(CN2C[C@@H](C)[C@H](OC)CN(C)C(=O)c3ccc(NC(=O)C4CC4)cc3OC[C@H]2C)cc1	-62	.	-20	.	.	.	.
C[C@H]1CCCCO[C@H](CN(C)S(=O)(=O)c2ccc(Cl)cc2)[C@@H](C)CN([C@@H](C)CO)C(=O)c2cc(NC(=O)Cc3ccccc3)ccc2O1	-81*	8	112*	103*	84	1	-3
COc1ccccc1CNC(=O)C[C@H]1CC[C@H]2[C@@H](COC[C@H](O)CN2Cc2ccccc2)O1	-29	0	.	.	.	.	.
COc1ccccc1NC(=O)N1CCCCN2[C@@H](CO)[C@@H](c3ccc(-c4ccc(C)cc4)cc3)[C@@H]2C1	-62	52	94	.	.	.	.
O=C(NC1CCCC1)N1CCCCN2[C@H](C1)[C@H](c1ccc(-c3ccncc3)cc1)[C@@H]2CO	-6	-6	-5	.	.	.	.
CN(C)C(=O)C[C@H]1C[C@@H]2c3cc(NS(=O)(=O)c4ccc(F)cc4)ccc3O[C@@H]2[C@@H](CO)O1	-58	-1	12	.	.	.	.
Cc1noc(C)c1NC(=O)Nc1ccc2c(c1)C(=O)N([C@H](C)CO)C[C@@H](C)[C@H](CN(C)CC1CCCCC1)O2	2	2	39	.	.	.	.
CO[C@@H]1CN(C)C(=O)c2cc(NS(=O)(=O)c3cccc(F)c3)ccc2OC[C@@H](C)N(Cc2cc(F)ccc2F)C[C@H]1C	-70	-4	?	103*	?	-28	15
CC(C)CC#Cc1ccc2c(c1)O[C@H](CN(C)C(=O)Nc1ccccc1F)[C@H](C)CN([C@H](C)CO)S2(=O)=O	-41	15	85	.	.	.	.
CC(=O)N(C)C[C@@H]1Oc2cc(C#CC(C)(C)O)ccc2S(=O)(=O)N([C@H](C)CO)C[C@H]1C	-12	-2	.	.	.	.	.
COc1ccc(CN(C)C[C@H]2Oc3ccc(NC(=O)CCCCCC(=O)Nc4ccccc4N)cc3CC(=O)N([C@@H](C)CO)C[C@H]2C)cc1	-76	2	.	.	.	.	.
Cc1cccc(-c2ccc([C@H]3[C@@H](CO)N4C(=O)CN(C(=O)Cc5ccccn5)C[C@@H]34)cc2)c1	-3	1	.	.	.	.	.
C[C@H](CO)N1C[C@H](C)[C@@H](CN(C)CC2CCCC2)Oc2cc(C#CCN(C)C)ccc2S1(=O)=O	-5	-5	.	.	.	.	.
COc1ccccc1NC(=O)N1CCCCN2[C@H](C1)[C@H](c1ccc(-c3cccc(F)c3)cc1)[C@@H]2CO	-4	28	90	.	.	.	.
C/C=C/c1ccc([C@@H]2[C@@H](CO)N(C(C)=O)[C@@H]2CN(C)C(=O)CN(C)C)cc1	7	-8	14	.	.	.	.
CCCC#Cc1ccc2c(c1)O[C@H](CN(C)C(=O)Nc1ccc(OC)cc1)[C@@H](C)CN([C@@H](C)CO)S2(=O)=O	-35	11	113*	112*	71	28	-15
COc1ccc(NC(=O)N(C)C[C@@H]2OCCCC[C@H](C)Oc3ccc(NC(=O)Nc4ccc(F)cc4)cc3C(=O)N([C@@H](C)CO)C[C@@H]2C)cc1	-11	-6	101*	107*	39	15	0
CC=Cc1ccc2n(c1=O)C[C@H]1[C@H](CO)[C@@H](C(=O)Nc3ccc(-c4ccccc4)cc3)N(CCC)[C@@H]21 (mixture of isomers)	-29	8	112*	92	85	24	104*
COc1ccc(S(=O)(=O)N(C)C[C@H]2OCCCC[C@@H](C)Oc3ccc(NC(=O)c4ccccc4)cc3C(=O)N([C@@H](C)CO)C[C@H]2C)cc1	-64	11	76	.	.	.	.
C[C@H]1CCCCO[C@@H](CN(C)C(=O)Nc2ccc(C(F)(F)F)cc2)[C@@H](C)CN([C@@H](C)CO)C(=O)c2cc(NC(=O)NC3CCCCC3)ccc2O1	-45	-5	123*	101*	113*	-10	2
C[C@@H]1CN([C@H](C)CO)S(=O)(=O)c2ccc(-c3ccccc3)cc2O[C@@H]1CN(C)Cc1ccccn1	4	-11	-92	.	.	.	.
Cc1noc(C)c1NC(=O)Nc1ccc2c(c1)C(=O)N(C)[C@@H]1CC[C@@H](CC(=O)N[C@H]3CCN(Cc4ccccc4)C3)O[C@@H]1CO2	-32	-8	107*	-13	-29	-15	0
CO[C@H]1CN(C)C(=O)c2ccc(NC(=O)Nc3c(C)noc3C)cc2OC[C@@H](C)NC[C@@H]1C	22	.	50	.	.	.	.
C[C@H]1CN([C@@H](C)CO)C(=O)c2cc(NC(=O)Nc3ccc(C(F)(F)F)cc3)ccc2O[C@@H]1CN(C)Cc1ccc(-c2ccccc2)cc1	2	8	113*	108*	40	3	104*
SMILES	Pf Dd2 inh	C diff HTS	T cruzi growth-1	T cruzi growth-2	T cruzi growth-3	NIH3T3 tox	NIH3T3 tox 2
CO[C@@H]1CN(C)C(=O)c2ccc(NS(=O)(=O)c3ccc(Cl)cc3)cc2OC[C@@H](C)NC[C@@H]1C	20	-8	-8	.	.	.	.
C[C@H](CO)N1C[C@H](C)[C@H](CN(C)C(=O)Nc2ccc3c(c2)OCO3)OCCCC[C@H](C)Oc2ccc(NC(=O)NC3CCCCC3)cc2C1=O	-16	-18	110*	105*	83	-20	-16
CO[C@@H]1CN(C)C(=O)c2cc(NC(=O)c3ccccc3F)ccc2OC[C@H](C)N(C(C)=O)C[C@H]1C	-16	.	54	.	.	.	.
CC(C)NC(=O)Nc1ccc2c(c1)C(=O)N([C@H](C)CO)C[C@H](C)[C@H](CN(C)S(=O)(=O)c1ccc(Cl)cc1)OCCCC[C@@H](C)O2	-68	9	44	.	.	.	.
CCc1csc(N2[C@@H](C#N)[C@@H](c3ccc(-c4cccc(F)c4)cc3)[C@@H]2CO)n1	6	5	100*	?	76	45*	82*
OC[C@H]1[C@H](c2ccc(-c3ccc(F)cc3)cc2)[C@H]2CN(Cc3cccnc3)CCCCN21	12	-2	89	.	.	.	.
CC(C)C#Cc1ccc2c(c1)O[C@@H](CN(C)C(=O)c1cccnc1)[C@H](C)CN([C@@H](C)CO)S2(=O)=O	8	2	103*	76	64	22	39*
C[C@H](CO)N1C[C@H](C)[C@@H](CN(C)Cc2ccc(C(=O)Nc3ccccc3N)cc2)Oc2c(cccc2N(C)C)C1=O	-75	-5	?	102*	13	10	33*
C[C@@H]1CN([C@@H](C)CO)C(=O)c2cc(C#CCN(C)C)cnc2O[C@H]1CN(C)Cc1ccc(C(=O)O)cc1	5	-1	-34	.	.	.	.
